The values below come from the supplement of paper PMC13380429.

The subject of assay [1] is Vero E6 infected with SARS-CoV-2. As to the kind of experiment: morphology score (similarity to uninfected cells); higher = more like uninfected cells. The conditions noted are these: 24 h.
Assay [2] has the same test system. The experiment in a line: SARS-CoV-2 infection rate relative to infected DMSO; higher = more infection, active = 60 or less. The following applies: 24 h.

In the case of `Cc1onc(-c2ccccc2Cl)c1C(=O)N[C@@H]1C(=O)N2[C@@H]1SC(C)(C)[C@@H]2C(=O)O` [cloxacillin] (10 µM), in assay [1], the morphology score came out at 0.00481. Moreover, the SARS-CoV-2 infection rate in assay [2] was 99.5% (inactive).

`CC1(C)[C@@H]2C[C@@H](O)[C@@](C)(O)[C@H]1C2` [2,3-cis/exo-pinanediol] (10 µM) came in with a morphology score in assay [1] of 0.0892. For the same molecule, in assay [2], the SARS-CoV-2 infection rate was 95.5% (inactive).

With `CCC(C)(C)c1ccc(CC(C)CN2C[C@@H](C)O[C@@H](C)C2)cc1` (stereo not given in full) [amorolfine] (10 µM), the morphology score in assay [1] was 0.198. Besides, the SARS-CoV-2 infection rate in assay [2] was 93% (inactive).

Take `COC(=O)Nc1nc2cc(C(=O)c3ccccc3)ccc2[nH]1` [mebendazole] (0.833333 µM): the morphology score in assay [1] was -0.163. Besides, the SARS-CoV-2 infection rate in assay [2] was 102% (inactive).

Turning to `CC(C)[C@H]1[C@@H]2CC[C@@H](C2)[C@@H]1N` (10 µM), the morphology score in assay [1] was 0.109. Also, the SARS-CoV-2 infection rate in assay [2] was 82% (inactive).

On to `CC1=C(C)C(=O)C(C(CCCCCC(=O)O)c2ccccc2)=C(C)C1=O` (stereo not given) [seratrodast] (10 µM), for which the morphology score in assay [1] was 0.0459. For the same molecule, the SARS-CoV-2 infection rate in assay [2] was 100% (inactive).

Regarding `COc1cc2c(Oc3ccc4[nH]c(C)cc4c3F)ccnc2cc1OCC1(N)CC1` [anlotinib] (10 µM), the morphology score in assay [1] is -0.207. Further, the SARS-CoV-2 infection rate in assay [2] is 100% (inactive).

Turning to `COc1cc2c(CCNC(C)=O)c[nH]c2cc1Cl` [6-chloromelatonin] (10 µM), in assay [1], the morphology score was found to be 0.0228. Further, the SARS-CoV-2 infection rate in assay [2] was 104% (inactive).

Turning to `CCC(=O)O[C@@H]1CC(=O)O[C@H](C)C/C=C/C=C/[C@H](OC(C)=O)[C@H](C)C[C@H](CC=O)[C@H](O[C@@H]2O[C@H](C)[C@@H](O[C@H]3C[C@@](C)(OC(C)=O)[C@@H](OC(=O)CC)[C@H](C)O3)[C@H](N(C)C)[C@H]2O)[C@H]1OC` [miocamycin] (10 µM), in assay [1], the morphology score is -0.0251. Also, the SARS-CoV-2 infection rate in assay [2] was 110% (inactive).

As for `CC(NCCC(c1ccccc1)c1ccccc1)c1ccccc1` (stereo not given) [fendiline] (10 µM), the morphology score in assay [1] came out at 0.771. For the same molecule, the SARS-CoV-2 infection rate in assay [2] was 44% (active).

As to `NCCc1ccc(O)c(O)c1` [dopamine] (10 µM), the morphology score in assay [1] is -0.112. Further, in assay [2], the SARS-CoV-2 infection rate is 100% (inactive).

On to `N[C@@H]1c2cccnc2[C@H](OC(=O)N2CCC(n3c(=O)[nH]c4ncccc43)CC2)CC[C@H]1c1cccc(F)c1F` [rimegepant] (10 µM), for which the morphology score in assay [1] was determined as 0.177. The SARS-CoV-2 infection rate in assay [2] was 96.5% (inactive).

Consider `CC(=O)OCC1=C(C(=O)O)N2C(=O)[C@@H](NC(=O)CS/C(=N/C(C)C)NC(C)C)[C@H]2SC1` [cefathiamidine] (10 µM), for which the morphology score in assay [1] was 0.162. Also, the SARS-CoV-2 infection rate in assay [2] was 92% (inactive).

`CCCN(CCC)C(=O)C(CCC(=O)OCCCN1CCN(CCOC(=O)Cc2c(C)n(C(=O)c3ccc(Cl)cc3)c3ccc(OC)cc23)CC1)NC(=O)c1ccccc1` (stereo not given) [proglumetacin] (10 µM): in assay [1], the morphology score was 0.0923. The SARS-CoV-2 infection rate in assay [2] is 99.5% (inactive).

As to `Clc1ccc(Cn2c(CN3CCCC3)nc3ccccc32)cc1` [clemizole] (10 µM), in assay [1], the morphology score turned out to be 0.153. Further, in assay [2], the SARS-CoV-2 infection rate was 103% (inactive).

`O=c1oc(-c2ccc(C(F)(F)F)cc2)nn1Cc1cc(Cl)ccc1O` (10 µM) registered a morphology score in assay [1] of 0.593. The SARS-CoV-2 infection rate in assay [2] was 39.5% (active).

In turn, `C[C@@H](N)Cc1c[nH]c2ccc(O)cc12` [alpha-methylserotonin] (10 µM) gave a morphology score in assay [1] of 0.251. Also, the SARS-CoV-2 infection rate in assay [2] was 97% (inactive).

Regarding `COc1ccc2c(C(=S)N(C)CC(=O)O)cccc2c1C(F)(F)F` [tolrestat] (10 µM), in assay [1], the morphology score was -0.0111. The SARS-CoV-2 infection rate in assay [2] is 108% (inactive).

For the molecule `Oc1ccc(/C=C/c2cc(O)cc(O)c2)cc1` [resveratrol] (10 µM), in assay [1], the morphology score amounted to 0.0102. Moreover, the SARS-CoV-2 infection rate in assay [2] was 104% (inactive).

In assay [1], `C[C@H]1CO[C@@H]2Cn3cc(C(=O)NCc4ccc(F)cc4F)c(=O)c(O)c3C(=O)N12` (10 µM) displayed a morphology score of -0.00851. For the same molecule, in assay [2], the SARS-CoV-2 infection rate was 108% (inactive).

With `CCC(=O)N[C@@H]1Cc2ccccc2[C@H](c2ccccc2)C1` (10 µM), the morphology score in assay [1] is -0.0816. Further, the SARS-CoV-2 infection rate in assay [2] is 110% (inactive).

As to `C=CC(=O)Nc1ccc2ncnc(Nc3cccc(Br)c3)c2c1` (0.833333 µM), in assay [1], the morphology score is 0.0618. In addition, the SARS-CoV-2 infection rate in assay [2] is 90% (inactive).

`CC(C)(O)C(Cl)(Cl)Cl` [chlorobutanol] (10 µM): in assay [1], the morphology score stood at 0.123. Also, the SARS-CoV-2 infection rate in assay [2] was 106% (inactive).

In the case of `CC[C@H](Nc1ncnc2[nH]cnc12)c1nc2cccc(F)c2c(=O)n1-c1ccccc1` [idelalisib] (10 µM), in assay [1], the morphology score was -0.015. Also, the SARS-CoV-2 infection rate in assay [2] was 116% (inactive).

For the molecule `Cc1ncc(NC(=O)c2ccc(CN3CCN(C)CC3)c(C(F)(F)F)c2)cc1Nc1nccc(-c2cccnc2)n1` [flumatinib] (10 µM), the morphology score in assay [1] worked out at 0.306. The SARS-CoV-2 infection rate in assay [2] was 25.5% (active).

For the molecule `Nc1nc(Cl)nc2c1ncn2[C@@H]1O[C@H](CO)[C@@H](O)[C@@H]1F` [clofarabine] (0.833333 µM), the morphology score in assay [1] stood at 0.11. The SARS-CoV-2 infection rate in assay [2] was 94.5% (inactive).

`C=C(C)[C@@H]1[C@H]2OC(=O)[C@@H]1[C@]1(O)C[C@H]3O[C@]34C(=O)O[C@H]2[C@]14C` [picrotoxinin] (10 µM) yielded a morphology score in assay [1] of 0.0677. The SARS-CoV-2 infection rate in assay [2] was 116% (inactive).

Consider `CCN(CC)C(=O)Nc1ccc(OCC(O)CNC(C)(C)C)c(C(C)=O)c1` (stereo not given) [celiprolol] (10 µM), for which the morphology score in assay [1] worked out at 0.118. Moreover, in assay [2], the SARS-CoV-2 infection rate was 96.5% (inactive).

`COc1ccc(C(=O)Nc2sc3c(c2C(N)=O)CCCC3)cc1OC` (10 µM) had a morphology score in assay [1] of -0.0466. The SARS-CoV-2 infection rate in assay [2] is 96.5% (inactive).

`O=C(O)C1=CO[C@@H](O[C@@H]2O[C@H](CO)[C@@H](O)[C@H](O)[C@H]2O)[C@@H]2C(CO)=CC[C@H]12` [Geniposidic acid] (10 µM): the morphology score in assay [1] is -0.163. The SARS-CoV-2 infection rate in assay [2] was 114% (inactive).
